# Assay results as given in PubChem BioAssay.
# Active and inactive are the calls of the source.
# Columns and labels:
# [1] = system: Human papillomavirus type 1a protein E7 (residues 44-93); assay: HPV1a E7 fragment binders on microarrays, primary screen, biochemical, small-molecule microarray, residues 44-93, 635 nm fluorescence (AID 1108); conditions: small-molecule microarray binding, fluorescence 635 nm; higher = more signal;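 further: E7 fragment applied at 1 µg/mL in TBST for 1 h at 4 C; score combines spot fluorescence with its signal to noise ratio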
# [2] = modulators of HCV replicon luciferase signal, primary screen, HCV replication inhibitor project, Huh7 cells, luciferase reporter (AID 1109); conditions: 48 h, higher = more signal;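 further: huh7 hepatoma cells harbouring a luciferase neomycin HCV replicon reporter; luciferase luminescence as measure of HCV replicon replication; test concentration not given here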
# [3] = molecular target: Left-right determination factor 2 (Homo sapiens) (UniProt O00292); assay: LEFTY2 binders on small-molecule microarrays, primary screen, biochemical, small-molecule microarray, 635 nm fluorescence scan (AID 1110); conditions: LEFTY2 binding, higher = more signal
# [4] = molecular target: Calmodulin-1 (Homo sapiens) (UniProt P0DP23); assay: CALM1 binders on microarrays, EGTA buffer, profiling panel, biochemical, small-molecule microarray, Cy5-labelled CALM1 (AID 1111); conditions: Cy5-CALM1 binding fluorescence, higher = more signal;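 further: labelled calmodulin applied in Tris saline Tween buffer holding calcium plus EGTA and DTT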
# [5] = molecular target: Calmodulin-1 (Homo sapiens) (UniProt P0DP23); assay: calcium-bound CALM1 binders on microarrays, profiling panel, artefact control for SMM control-protein annotation, biochemical, small-molecule microarray, Cy5-labelled CALM1, plus calcium (AID 1112); conditions: Cy5-CALM1 binding fluorescence, higher = more signal;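 further: score merges spot fluorescence with signal to noise from triplicate slides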
# [6] = small-molecule microarray binders of probe aWnt5a, primary screen, biochemical, biotinylated probe, 635/667 nm fluorescence (AID 1113); conditions: higher = more signal;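 further: score merges 667 nm fluorescence intensity with signal-to-noise per printed feature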
# [7] = small-molecule microarray binders of probe aShh, primary screen, biochemical, biotinylated probe, 635/667 nm fluorescence (AID 1114); conditions: higher = more signal;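 further: probe is biotin-labelled aShh protein from a stem cell growth factor screen; measures binding of labelled protein to compounds printed on the slide; score merges feature fluorescence at 667 nm with signal-to-noise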
# [8] = small-molecule microarray binders of probe aNog, primary screen, biochemical, biotinylated probe, 635/667 nm fluorescence (AID 1115); conditions: higher = more signal;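 further: probe is biotinylated aNog protein used at 0.15 µg/mL for 1 h at 4 C; z-score combines 667 nm fluorescence of each spot with its signal to noise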
# [9] = molecular target: Torsin-1A-interacting protein 1 (Homo sapiens) (UniProt Q5JTV8); assay: LAP1 binders from COS7 cell lysate, primary screen, small-molecule microarray, 635/667 nm fluorescence (AID 1116); conditions: COS7-hLAP1 lysate binding, 635 nm fluorescence, higher = more signal
# [10] = molecular target: Alpha-bungarotoxin (Bungarus multicinctus) (UniProt P60615); assay: alpha-bungarotoxin binders on microarray, profiling panel, artefact control for SMM control protein annotation, biochemical, small-molecule microarray, Alexa647 label, 635/667 nm fluorescence (AID 1117); conditions: alpha-BTX-A647 binding fluorescence, higher = more signal
# Albumin (Bos taurus) = Albumin (Bos taurus) (UniProt P02769); assay: bovine serum albumin binders on microarray, profiling panel, artefact control for SMM control protein annotation, biochemical, small-molecule microarray, Alexa647 label, 635/667 nm fluorescence (AID 1118); conditions: BSA-A647 binding, fluorescence 635 nm, higher = more signal;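 further: score merges 667 nm emission intensity and signal-to-noise per printed compound spot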
# [11] = small-molecule microarray binders of probe aXIP, primary screen, biochemical, NeuroSMM set, 635/667 nm fluorescence (AID 1119); conditions: higher = more signal, called active from +8 up or from −8 down;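 further: probe is the protein aXip251-270 applied at 1 µg/mL to compound-printed slides; binding of probe to printed compounds measured as 667 nm fluorescence plus signal to noise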
# [12] = small-molecule binders of probe aNOTCH3, primary screen, biochemical, small-molecule microarray, 635/667 nm fluorescence (AID 1120); conditions: higher = more signal;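 further: probe is a biotin-tagged antibody raised against NOTCH3 rather than NOTCH3 protein; score merges spot fluorescence near 667 nm with spot signal to noise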
# [13] = small-molecule binders of probe aNOTCH2, primary screen, biochemical, small-molecule microarray, 635/667 nm fluorescence (AID 1121); conditions: higher = more signal;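 further: score merges feature fluorescence read at 667 nm with its signal to noise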
# [14] = molecular target: Carbonic anhydrase 2 (Homo sapiens) (UniProt P00918); assay: CAII small-molecule binders, profiling panel, biochemical, small-molecule microarray, Alexa647-labelled CAII (AID 1122); conditions: CAII-A647 binding fluorescence, higher = more signal
# [15] = COS7 lysate on small-molecule microarray, probe aHis, 635 nm (AID 1123); conditions: COS7 cell lysate, fluorescence, higher = more signal;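 further: z-score combines 667nm fluorescence intensity with signal-to-noise per printed compound spot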
# [16] = compound binding in COS7 lysate, probe aLAP1, primary screen, cell lysate, small-molecule microarray (AID 1124); conditions: probe aLAP1, fluorescence, higher = more signal;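 further: lysate comes from COS7 cells expressing LAP1 and is applied at 0.3 µg/mL; score merges spot fluorescence near 667 nm with signal-to-noise over triplicate slides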
# Sam68 (KHDRBS1) = assay: Sam68 small-molecule binders, primary screen, biochemical, small-molecule microarray, 635 nm fluorescence (AID 1125); conditions: small-molecule microarray binding, higher = more signal;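 further: score merges 667 nm channel intensity with signal to noise over triplicate slides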
# [17] = system: Chordin-like protein 2 (CHRDL2); assay: CHRDL2 small-molecule binders, primary screen, biochemical, small-molecule microarray, 635 nm fluorescence (AID 1126); conditions: small-molecule microarray binding, fluorescence 635 nm; higher = more signal;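 further: printed compound slides probed with Chrdl2 protein at 4 µg/mL for 1 h at 4 C; score merges 667 nm emission intensity with signal to noise over three replicate slides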
# [18] = molecular target: Concanavalin-A (Canavalia ensiformis) (UniProt P02866); assay: ConA small-molecule binders, primary screen, artefact control for SMM control protein annotation, biochemical, small-molecule microarray, Alexa647 label, 635 nm (AID 1127); conditions: ConA-A647 binding fluorescence, higher = more signal;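 further: z combines 667 nm emission intensity with signal-to-noise across three replicate slides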
# Chain of Concanavalin-A (Canavalia ensiformis) (P02866 whole entry, looked up): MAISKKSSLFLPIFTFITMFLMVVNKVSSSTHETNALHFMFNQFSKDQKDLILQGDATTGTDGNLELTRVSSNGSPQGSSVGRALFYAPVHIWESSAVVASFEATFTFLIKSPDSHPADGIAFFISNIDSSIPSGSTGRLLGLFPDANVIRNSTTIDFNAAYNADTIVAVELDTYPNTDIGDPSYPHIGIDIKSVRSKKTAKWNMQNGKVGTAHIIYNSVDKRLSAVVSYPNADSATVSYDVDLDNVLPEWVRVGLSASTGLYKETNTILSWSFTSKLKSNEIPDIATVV
# Chain of Alpha-bungarotoxin (Bungarus multicinctus) (P60615 whole entry, looked up): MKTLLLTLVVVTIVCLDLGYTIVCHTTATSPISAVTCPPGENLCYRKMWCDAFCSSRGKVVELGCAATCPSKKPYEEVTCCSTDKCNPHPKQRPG
# Chain of Torsin-1A-interacting protein 1 (Homo sapiens) (Q5JTV8 whole entry, looked up): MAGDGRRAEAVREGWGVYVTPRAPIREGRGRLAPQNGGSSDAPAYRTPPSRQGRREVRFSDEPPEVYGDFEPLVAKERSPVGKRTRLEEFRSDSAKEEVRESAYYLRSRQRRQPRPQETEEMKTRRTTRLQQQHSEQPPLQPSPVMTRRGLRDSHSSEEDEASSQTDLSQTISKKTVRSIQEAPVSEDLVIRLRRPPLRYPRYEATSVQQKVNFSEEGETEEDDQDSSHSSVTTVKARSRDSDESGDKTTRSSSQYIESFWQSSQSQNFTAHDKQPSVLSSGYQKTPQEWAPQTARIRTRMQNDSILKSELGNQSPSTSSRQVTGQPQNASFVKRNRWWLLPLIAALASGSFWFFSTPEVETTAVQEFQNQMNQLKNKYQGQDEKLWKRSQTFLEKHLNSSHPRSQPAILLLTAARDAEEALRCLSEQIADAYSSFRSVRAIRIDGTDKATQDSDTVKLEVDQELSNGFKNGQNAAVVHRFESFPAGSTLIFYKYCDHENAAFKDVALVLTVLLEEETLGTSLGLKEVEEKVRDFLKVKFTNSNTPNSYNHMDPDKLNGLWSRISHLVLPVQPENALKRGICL
# Chain of Albumin (Bos taurus) (P02769 whole entry, looked up): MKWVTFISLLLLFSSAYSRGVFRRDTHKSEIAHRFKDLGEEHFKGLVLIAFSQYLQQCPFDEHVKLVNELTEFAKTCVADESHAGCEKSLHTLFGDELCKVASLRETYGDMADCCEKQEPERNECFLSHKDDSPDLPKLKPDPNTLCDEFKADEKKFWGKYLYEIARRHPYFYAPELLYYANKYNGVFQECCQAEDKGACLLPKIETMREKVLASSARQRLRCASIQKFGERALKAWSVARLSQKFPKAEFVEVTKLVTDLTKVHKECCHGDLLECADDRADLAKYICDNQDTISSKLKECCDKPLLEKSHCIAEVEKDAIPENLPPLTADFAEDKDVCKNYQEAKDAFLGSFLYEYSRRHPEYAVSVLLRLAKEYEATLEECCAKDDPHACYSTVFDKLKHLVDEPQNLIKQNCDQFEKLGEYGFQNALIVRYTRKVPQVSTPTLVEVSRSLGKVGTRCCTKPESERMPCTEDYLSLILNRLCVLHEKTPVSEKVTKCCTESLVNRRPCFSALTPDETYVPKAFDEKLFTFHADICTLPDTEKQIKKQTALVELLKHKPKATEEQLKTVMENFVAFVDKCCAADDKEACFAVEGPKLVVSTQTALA
# Chain of Left-right determination factor 2 (Homo sapiens) (O00292 whole entry, looked up): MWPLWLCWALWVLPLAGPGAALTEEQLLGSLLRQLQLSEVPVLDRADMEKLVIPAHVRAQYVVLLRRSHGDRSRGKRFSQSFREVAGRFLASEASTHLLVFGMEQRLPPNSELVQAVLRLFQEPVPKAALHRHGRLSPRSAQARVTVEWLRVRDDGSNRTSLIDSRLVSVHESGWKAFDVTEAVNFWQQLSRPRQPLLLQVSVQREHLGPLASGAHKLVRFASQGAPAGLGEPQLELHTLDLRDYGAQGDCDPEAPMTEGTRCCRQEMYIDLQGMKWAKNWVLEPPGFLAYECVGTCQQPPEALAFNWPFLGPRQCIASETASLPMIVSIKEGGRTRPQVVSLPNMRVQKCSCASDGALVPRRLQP
Structure (SMILES),composite z-score [1],z-score [2],composite z-score [3],composite z-score [4],composite z-score [5],composite z-score [6],composite z-score [7],composite z-score [8],composite z-score [9],composite z-score [10],composite z-score (Albumin (Bos taurus)),composite Z-score [11],composite z-score [12],composite z-score [13],composite z-score [14],composite z-score [15],composite z-score [16],composite z-score (Sam68 (KHDRBS1)),composite z-score [17],composite z-score [18]
C=CCNC(=O)[C@@H]1[C@H]2C(=O)O[C@H](c3ccccc3)[C@H](c3ccccc3)N2[C@H](c2ccc(O)cc2)[C@@]12C(=O)Nc1ccc(C#CC3(O)CCCCCC3)cc12,0.754,-0.608,0.0712,-0.542,-0.0571,-0.127,0.488,-0.499,0.824,-0.243,-0.277,0.156 (inactive),0.39,-0.179,0.653,1.04,0.107,-0.133,0.227,-0.197
CCCCN1CC=CC23O[C@@H]4C=CCOC(=O)[C@@H]4[C@H]2C(=O)N(C(CO)C(C)C)[C@@H]3C1=O (stereo not given in full),-0.321,-1.23,-0.383,-0.782,-0.828,-0.173,-0.138,-0.381,-0.457,-0.843,-0.709,-0.0632 (inactive),-0.279,-0.14,0.321,-0.665,-0.304,-0.616,-0.0407,-0.868
COCCOC(=O)N1C(=O)[C@@]2(c3cc(C#CCCO)ccc31)[C@H](c1ccc(O)cc1)N1[C@H](c3ccccc3)[C@H](c3ccccc3)OC(=O)[C@H]1[C@@H]2C(=O)N1CCc2cc(OC)c(OC)cc2C1,1.41,-0.561,1.14,0.422,-0.0529,0.129,-0.153,1.32,1.13,1.11,-0.997,0.454 (inactive),0.341,0.305,0.345,1.48,1.07,1.32,0.789,1.06
CC(c1ccccc1)C(O)C1C=CC2C(=O)N(c3ccccc3)C(=O)C2N1Nc1ccc(C#N)cc1 (stereo not given),1.41,-0.354,0.8,1.52,0.253,0.216,0.156,1.45,1.8,1.39,0.976,-0.105 (inactive),0.609,-0.0062,0.6,3.28,0.359,1.34,-0.34,1.15
C#CCN=C(N)N,0.69,-0.613,1.11,-0.617,-0.736,-0.131,-0.0813,-0.226,0.622,0.0757,-0.0077,0.322 (inactive),0.0276,-0.0403,0.41,0.121,0.118,0.754,0.437,0.604
CC(C)C(=C=CC[C@@H](O)c1ccc(OCCO)cc1)CCO,0.0426,-0.283,-0.141,0.236,-0.421,-0.18,-0.237,-0.178,-0.117,0.441,0.261,-0.488 (inactive),-0.0259,-0.14,0.601,0.583,-0.178,0.275,0.184,0.224
O=C1c2ccccc2[C@](Cc2ccccc2I)(C(=O)O)[C@H](c2ccc(CO)cc2)N1Cc1ccccc1,1.17,-0.837,-1.04,1.34,0.83,-0.0846,-0.26,-0.215,0.712,2.38,0.48,0.929 (inactive),-0.123,-0.112,0.729,1.25,1.05,1.25,-0.813,1.02
COCCCNC(=O)[C@@H]1c2ccccc2C(=O)N(C2CCCCC2)[C@H]1c1ccc(CO)cc1,-0.093,-1.27,-1.22,-0.28,0.716,-0.124,-0.0769,-0.0633,1.25,-1.08,-0.527,-1.17 (inactive),-0.27,-0.106,0.471,1.08,0.0117,-0.724,-1.23,-0.247
CC(C)C[C@@H]1NC(=O)C([C@@H](C)OCc2ccccc2)NC(=O)[C@@]23C(=O)N[C@@H](Cc4ccccc4)C2[C@H](C)[C@@]2(C)O[C@H]2C3/C=C/CC/C=C/CNC1=O (stereo not given in full),1.12,-2.63,0.458,-0.407,-0.543,-0.15,-0.0064,-0.24,0.0641,-0.0687,0.438,-0.0807 (inactive),-0.0647,-0.128,0.469,0.73,0.184,1.34,0.554,0.329
CN(C)CCCC[C@@H]1NC(=O)[C@@H]2C[C@H](C(=O)NCc3ccc(F)cc3)[C@H](c3ccc(O)cc3)N2C1=O,0.16,-0.0619,-0.275,-0.638,0.235,-0.204,-0.138,-0.0503,0.385,-0.407,-0.16,0.0275 (inactive),0.0562,-0.0974,0.609,0.901,0.339,0.17,0.0978,0.911
CC(C)c1ccc(NN2C(C(O)C(C)C)C=CC3C(=O)N(c4ccccc4)C(=O)C32)cc1 (stereo not given),0.713,2.43,0.136,2.1,0.721,0.168,0.998,1.8,0.817,1.49,1.07,0.349 (inactive),0.761,0.353,0.615,2.89,1.43,1.31,-0.256,1.2
